For 17 compounds, composite z-score and z-score results are on record in PubChem BioAssay.

The source made the active and inactive calls.

The nature of experiment [1]: compounds binding Alexa647 anti-His antibody – biochemical, small-molecule microarray, 635 nm fluorescence, artefact control for SMM control protein annotation, primary screen (AID 1128).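 Also: score merges feature fluorescence with signal-to-noise for each printed compound spot.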 To be noted: higher = more signal.
For experiment [2], the system named is Human papillomavirus type 1a E7 protein (residues 1-88). Put plainly: HPV1a E7 small-molecule binders, primary screen, biochemical, small-molecule microarray, residues 1-88, 635 nm (AID 1129). To be noted: small-molecule microarray binding, fluorescence 635 nm; higher = more signal.
For experiment [3], the target named is Focal adhesion kinase 1 (Homo sapiens) (UniProt Q05397). Put plainly: PTK2 protein binding on printed compound slides – biochemical, small-molecule microarray, 635/667 nm fluorescence, BSA, DTT, primary screen (AID 1130).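 Also: composite of spot emission at 667 nm and signal to noise over triplicate slides.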 To be noted: 635 nm fluorescence, higher = more signal.
Experiment [4] deals with Fibrinogen (Alexa647-labelled). Briefly: Alexa647-fibrinogen binding to printed small molecules – biochemical, small-molecule microarray, 635/667 nm fluorescence, artefact control for SMM control-protein annotation, profiling panel (AID 1131).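 Also: z-score merges 667 nm fluorescence with per-spot signal-to-noise over triplicate slides.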 To be noted: fibrinogen-A647 binding fluorescence, higher = more signal.
For experiment [5], the target named is Follistatin (Homo sapiens) (UniProt P19883). Put plainly: FST protein binding to printed compounds – biochemical, small-molecule microarray, 635/667 nm fluorescence, primary screen (AID 1132). To be noted: 635 nm fluorescence, higher = more signal.
Experiment [6] deals with Fibroblast growth factor 2 (Homo sapiens) (UniProt P09038). Put plainly: basic fibroblast growth factor binding to printed compounds – biochemical, small-molecule microarray, 635/667 nm fluorescence, primary screen (AID 1133). To be noted: FGF2, fluorescence 635/667, higher = more signal.
Experiment [7] is described as follows: JC-1 mitochondrial potential readout, lung cancer cells – cell-based, A549, JC-1 fluorescence, basal, 24 h, 100 nL, profiling panel (AID 1138).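 Also: A549 lung adenocarcinoma cells under basal conditions with no added stimulus; test concentration not given here.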 To be noted: higher = more signal.
A further experiment has as its system Lefty1. Briefly: Lefty1 protein binding to printed compounds – biochemical, small-molecule microarray, 635/667 nm fluorescence, primary screen (AID 1139). To be noted: fluorescence 635/667, higher = more signal.
Experiment [8] relates to wheat germ agglutinin (Triticum aestivum), Alexa647-labelled. Briefly: Alexa647-WGA lectin binding to printed small molecules – biochemical, small-molecule microarray, 635/667 nm fluorescence, artefact control for SMM control-protein annotation, profiling panel (AID 1140).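 Also: score merges 667 nm feature emission with signal to noise over triplicate slides.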 To be noted: WGA-A647 binding, 635 nm fluorescence, higher = more signal.
Experiment [9] deals with Luciferin 4-monooxygenase (Photinus pyralis) (UniProt P08659). Briefly: inhibition of purified Photinus pyralis luciferase – biochemical, luminescence, purified enzyme, 2006 set, primary screen (AID 1141).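 Also: cell-free assay with purified firefly luciferase at 100 ng per well in PBS; test concentration not given here.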 To be noted: purified firefly luciferase, SteadyGlo luminescence, 30 min; higher = more signal, called active from +8 up or from −8 down.
Chain of Luciferin 4-monooxygenase (Photinus pyralis) (P08659 whole entry, looked up): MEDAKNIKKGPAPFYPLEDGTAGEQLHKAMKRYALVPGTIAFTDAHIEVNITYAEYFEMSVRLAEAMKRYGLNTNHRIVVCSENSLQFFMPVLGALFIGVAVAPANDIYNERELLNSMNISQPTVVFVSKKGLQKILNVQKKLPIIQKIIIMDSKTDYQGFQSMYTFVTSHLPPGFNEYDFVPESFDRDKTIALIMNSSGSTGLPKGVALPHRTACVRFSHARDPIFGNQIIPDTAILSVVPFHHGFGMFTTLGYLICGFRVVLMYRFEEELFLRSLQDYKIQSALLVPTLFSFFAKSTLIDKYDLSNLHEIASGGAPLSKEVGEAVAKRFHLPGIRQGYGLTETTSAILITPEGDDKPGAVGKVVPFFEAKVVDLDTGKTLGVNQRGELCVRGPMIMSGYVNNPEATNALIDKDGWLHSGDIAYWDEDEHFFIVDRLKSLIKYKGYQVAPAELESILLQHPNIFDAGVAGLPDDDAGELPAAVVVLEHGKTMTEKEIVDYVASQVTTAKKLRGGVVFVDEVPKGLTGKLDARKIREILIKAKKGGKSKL

Chain of Follistatin (Homo sapiens) (P19883 whole entry, looked up): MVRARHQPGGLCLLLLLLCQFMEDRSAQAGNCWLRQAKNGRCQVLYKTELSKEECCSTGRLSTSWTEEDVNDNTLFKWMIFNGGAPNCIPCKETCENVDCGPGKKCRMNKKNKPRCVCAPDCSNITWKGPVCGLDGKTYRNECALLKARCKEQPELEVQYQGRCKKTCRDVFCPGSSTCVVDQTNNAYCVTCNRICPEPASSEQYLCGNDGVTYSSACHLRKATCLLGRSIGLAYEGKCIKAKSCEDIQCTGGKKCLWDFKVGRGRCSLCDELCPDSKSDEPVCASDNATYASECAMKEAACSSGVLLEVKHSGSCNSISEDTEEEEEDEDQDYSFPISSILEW
Chain of Focal adhesion kinase 1 (Homo sapiens) (Q05397 whole entry, looked up): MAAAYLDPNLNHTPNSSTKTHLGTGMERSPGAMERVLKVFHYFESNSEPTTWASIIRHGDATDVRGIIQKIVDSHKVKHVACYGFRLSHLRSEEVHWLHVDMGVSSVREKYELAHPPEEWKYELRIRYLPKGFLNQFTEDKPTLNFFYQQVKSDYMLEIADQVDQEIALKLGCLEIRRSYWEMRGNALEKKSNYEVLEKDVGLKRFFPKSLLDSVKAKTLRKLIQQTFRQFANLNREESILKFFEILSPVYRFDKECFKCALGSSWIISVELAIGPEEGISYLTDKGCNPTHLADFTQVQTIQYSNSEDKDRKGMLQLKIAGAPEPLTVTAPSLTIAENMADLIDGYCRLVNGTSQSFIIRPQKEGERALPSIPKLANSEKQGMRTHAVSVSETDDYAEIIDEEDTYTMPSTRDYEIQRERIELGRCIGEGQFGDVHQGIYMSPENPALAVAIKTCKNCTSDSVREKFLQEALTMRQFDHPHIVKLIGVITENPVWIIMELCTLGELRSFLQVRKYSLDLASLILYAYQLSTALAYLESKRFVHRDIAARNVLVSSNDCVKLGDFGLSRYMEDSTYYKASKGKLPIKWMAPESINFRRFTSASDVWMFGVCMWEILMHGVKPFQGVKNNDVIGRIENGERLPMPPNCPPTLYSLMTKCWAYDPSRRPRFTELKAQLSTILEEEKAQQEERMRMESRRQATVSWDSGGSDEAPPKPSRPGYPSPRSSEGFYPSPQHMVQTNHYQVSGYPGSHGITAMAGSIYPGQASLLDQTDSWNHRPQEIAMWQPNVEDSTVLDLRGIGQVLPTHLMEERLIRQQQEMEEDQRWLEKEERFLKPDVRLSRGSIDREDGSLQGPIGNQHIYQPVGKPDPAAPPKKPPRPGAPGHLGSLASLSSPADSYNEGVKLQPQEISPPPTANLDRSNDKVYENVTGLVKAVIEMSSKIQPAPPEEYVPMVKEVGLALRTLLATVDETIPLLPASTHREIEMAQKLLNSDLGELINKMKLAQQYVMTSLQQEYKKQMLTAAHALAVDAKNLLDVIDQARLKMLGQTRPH
Chain of Fibroblast growth factor 2 (Homo sapiens) (P09038 whole entry, looked up): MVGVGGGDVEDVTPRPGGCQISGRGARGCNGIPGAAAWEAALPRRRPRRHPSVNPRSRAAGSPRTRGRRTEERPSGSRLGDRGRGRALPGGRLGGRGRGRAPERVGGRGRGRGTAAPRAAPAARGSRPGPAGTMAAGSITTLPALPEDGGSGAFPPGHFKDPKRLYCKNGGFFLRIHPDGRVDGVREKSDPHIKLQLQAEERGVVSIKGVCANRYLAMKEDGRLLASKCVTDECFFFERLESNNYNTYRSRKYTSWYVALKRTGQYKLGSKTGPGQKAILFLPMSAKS

For the compound `C=CC[C@@H](OC(=O)Nc1ccc(SC)cc1)c1ccc(O)c(F)c1`, the composite z-score is 2.11 in experiment [1]; 0.57 in [2]; 0.274 in [3]; 0.221 in [4]; 1.06 in experiment [5]; 1.11 in experiment [6]. Further, the composite z-score in the experiment with Lefty1 was determined as 0.394; in [8] it was 0.904. Moreover, the z-score in experiment [7] was -1.12; in experiment [9] it was -3.58 (inactive).
On to `CCCCNC(=O)c1ccc(C#CC(C)(C)C)c(OC(C)=O)c1`, for which the composite z-score in experiment [1] was found to be 0.213; in [2], 0.712; in experiment [3], 0.797; in [4], 0.587; in experiment [5], 0.665; in [6], 0.553. Moreover, the composite z-score in the experiment on Lefty1 stood at 0.777; in [8], 0.64. The z-score was -0.895 in experiment [7] and 0.856 (inactive) in experiment [9].
Take `CCCNC(=O)[C@@H]1c2ccccc2C(=O)N(Cc2ccc(OC(F)(F)F)cc2)[C@H]1c1ccc(CO)cc1`: the composite z-score is 0.0772 in experiment [1]; 0.907 in [2]; -0.0662 in experiment [3]; 0.368 in [4]; 0.887 in experiment [5]; 0.908 in [6]. In addition, the composite z-score in the experiment on Lefty1 is -0.0534; in experiment [8], 0.0988. Moreover, the z-score in experiment [7] is 1.93; in experiment [9], 0.283 (inactive).
For `CC(C)N1C(=O)C[C@@](C(=O)NC2CC2)(c2ccc([N+](=O)[O-])cc2)[C@H]1c1ccc(CO)cc1`, the composite z-score is 1.7 in [1]; -0.0823 in experiment [2]; 0.403 in experiment [3]; -0.793 in experiment [4]; 0.323 in experiment [5]; 0.362 in [6]. For the same compound, the values for the composite z-score (in the experiment with Lefty1; in experiment [8]) were -1.11 and -0.545, respectively. For the same compound, the values for the z-score in [7] and in experiment [9] were -0.544 and -0.254 (inactive), respectively.
For the compound `CC(C)[Si](C#CCCCC#N)(O[C@H](c1ccccc1)c1cn(Cc2ccccc2)nn1)C(C)C`, the composite z-score is 1.01 in experiment [1]; 0.694 in experiment [2]; -0.359 in [3]; 0.534 in experiment [4]; 0.793 in experiment [5]; 0.725 in [6]. In addition, the composite z-score in the experiment with Lefty1 is 0.809; in experiment [8], 0.235. Further, the z-score in [7] is 0.408; in experiment [9] it was -0.254 (inactive).
In the case of `CCOC(=O)C[C@H]1[C@H](OC(=O)c2ccccc2-c2ccccc2)[C@@H](NC(=O)c2ccc3ccccc3c2)c2cc(OCCCO)ccc2N1C(=O)c1ccccc1`, the composite z-score came to 1.49 in [1]; 0.844 in [2]; 0.288 in [3]; 0.609 in experiment [4]; 0.91 in experiment [5]; 1.08 in experiment [6]. Besides, the composite z-score in the experiment on Lefty1 was 0.868; in experiment [8], -0.0223. Also, the z-score in experiment [7] was 1.04; in experiment [9], -0.124 (inactive).
For `CCCC=C(CCC)[C@@H](NC(=O)C(C)(C)C)c1ccc(C(=O)OC)cc1`, the composite z-score is 0.933 in experiment [1]; 1.01 in experiment [2]; 0.451 in experiment [3]; 0.972 in experiment [4]; 0.156 in experiment [5]; -0.764 in [6]. Besides, the values for the composite z-score (with Lefty1; in [8]) were -0.947 and 0.995, respectively. The z-score was 2.85 in experiment [7] and 1.91 (inactive) in experiment [9].
Consider `NC(=O)NCC#Cc1ccc2c(c1)[C@]1(C(=O)N2)[C@H](c2ccccc2OCCO)N2[C@H](c3ccccc3)[C@H](c3ccccc3)OC(=O)[C@H]2[C@@H]1C(=O)O`, for which the composite z-score was -0.241 in [1]; -0.464 in experiment [2]; -0.178 in [3]; 0.277 in experiment [4]; 0.728 in experiment [5]; 0.387 in experiment [6]. Also, the composite z-score with Lefty1 was 0.477; in [8] it was 0.225. For the same compound, the z-score was -0.545 in experiment [7] and -0.521 (inactive) in experiment [9].
For `CCOC(=O)C[C@H]1[C@H](OC(=O)Cc2ccc3c(c2)OCO3)[C@@H](NC(=O)C2CCCCC2)c2cc(OCCCO)ccc2N1C(=O)c1ccccc1`, the composite z-score in [1] is 0.0657; in [2], -0.0497; in experiment [3], 0.408; in experiment [4] it was 0.744; in experiment [5], -0.2; in experiment [6], 0.0099. For the same compound, the results for the composite z-score (in the experiment on Lefty1; in experiment [8]) were 0.218 and 0.0468, respectively. Also, the z-score is 1.76 in experiment [7] and -1.23 (inactive) in [9].
Take `C#CCN(Cc1ccccc1Br)[C@H](/C=C/c1ccccc1)[C@@H](O)Cc1ccccc1`: the composite z-score was 0.244 in experiment [1]; -0.548 in experiment [2]; -0.082 in experiment [3]; -1.24 in experiment [4]; -1.25 in experiment [5]; -1.23 in experiment [6]. Besides, the composite z-score in the experiment on Lefty1 was -0.62; in [8] it was -0.351. Moreover, the z-score was 0.921 in [7] and -0.629 (inactive) in experiment [9].
In the case of `CCCCN1CC=CC23O[C@@H]4/C=C\CCC(C)OC(=O)C4[C@H]2C(=O)N(CCCO)[C@@H]3C1=O` (stereo not given in full), the composite z-score in experiment [1] was 1.41; in experiment [2], -0.708; in experiment [3], -0.198; in experiment [4] it was -0.992; in experiment [5], -0.885; in experiment [6] it was -1.24. In addition, the composite z-score in the experiment on Lefty1 is -0.46; in experiment [8] it was -0.588. For the same compound, the z-score in experiment [7] was -0.573; in [9], 0.821 (inactive).
Regarding `COc1ccc(C#Cc2ccc3c(c2)[C@]2(C(=O)N3)[C@H](c3ccc(O)cc3)N3[C@H](c4ccccc4)[C@H](c4ccccc4)OC(=O)[C@H]3[C@@H]2C(=O)Nc2nc3ccccc3s2)cc1`, the composite z-score in [1] was determined as 0.269; in experiment [2] it was 1.25; in experiment [3] it was 0.359; in experiment [4], 0.983; in experiment [5] it was 1.29; in experiment [6], 0.964. For the same compound, the composite z-score in the experiment on Lefty1 came to 0.882; in [8] it was 0.768. For the same compound, the z-score was -2.1 in experiment [7] and -1.28 (inactive) in [9].
For the compound `CC(C)NC(=O)[C@@]1(c2ccc([N+](=O)[O-])cc2)CC(=O)N(C2CCCCC2)[C@@H]1c1ccc(CO)cc1`, the composite z-score is 2.4 in [1]; 1.17 in experiment [2]; 0.959 in [3]; 0.729 in [4]; 1.28 in [5]; 0.584 in experiment [6]. Moreover, the composite z-score in the experiment on Lefty1 amounted to 1.29; in [8] it was 0.965. Moreover, the results for the z-score in experiment [7] and in experiment [9] were 0.438 and 1.46 (inactive), respectively.
In the case of `Cc1ccc(S[C@]2(C(=O)NC(C)C)CC(=O)N(Cc3cc(C(F)(F)F)cc(C(F)(F)F)c3)[C@@H]2c2ccc(CO)cc2)cc1`, the composite z-score in experiment [1] was -0.254; in experiment [2], -0.629; in experiment [3], -0.734; in experiment [4], -0.983; in experiment [5], -1.33; in experiment [6], -0.977. Also, the composite z-score is -0.67 with Lefty1 and 0.0491 in experiment [8]. The figures for the z-score in experiment [7] and in [9] were 0.605 and -0.222 (inactive), respectively.
Take `CCCCCCCCCCC(O)C1C=CC2C(=O)N(c3ccccc3)C(=O)C2N1Nc1ccc(C#N)cc1` (stereo not given): the composite z-score was -0.0221 in [1]; 1.18 in experiment [2]; 0.464 in [3]; 0.989 in experiment [4]; 0.652 in [5]; 0.429 in [6]. Moreover, the results for the composite z-score (in the experiment on Lefty1; in experiment [8]) were 0.0328 and 1.13, respectively. Further, the z-score in experiment [7] is 3.49; in experiment [9], 0.675 (inactive).
Consider `CC(C)[Si]1(C(C)C)OCc2cc(-c3ccc(-c4ccc(Cl)c(Cl)c4)o3)nc(-c3ccccc3)c21`, for which the composite z-score in experiment [1] is -0.534; in experiment [2] it was -1.65; in experiment [3], -0.838; in [4], -1.32; in [5], -0.751; in experiment [6], -0.94. For the same compound, the results for the composite z-score (in the experiment with Lefty1; in [8]) were -0.21 and -0.0496, respectively. The figures for the z-score in [7] and in experiment [9] were -0.447 and -1.07 (inactive), respectively.
For `[N-]=[N+]=Nc1ccccc1C[C@]1(C(=O)N2CCOCC2)COC(c2ccc(OCCCO)cc2)=N1`, the composite z-score in experiment [1] is 0.964; in [2], 1.24; in experiment [3], 0.144; in experiment [4], 1.04; in experiment [5] it was 0.39; in experiment [6], -0.313. Further, the composite z-score with Lefty1 was -0.0478; in experiment [8] it was 0.606. In addition, the z-score in experiment [7] was 0.9; in [9], -5.96 (inactive).
